Where “and” joins values, the source holds several entries; their conditions need not be identical. Identical values can stand only once. Results filed as inconclusive are left out. Calls of active or inactive are those of the source. Unless noted, calls follow the shape of the dose curve; as a rule, active = well fitted curve in the direction sought with a large enough effect; inconclusive = small, poorly fitted or top-dose-only effect, or another doubt; inactive = no such curve, though single readings can be large; an effect the other way counts as inactive or inconclusive.
Columns and labels:
[1] = Cell Viability - BJ (AID 421; calls by dose curve;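 also: potency is read from the fitted curve at half-maximal effect; cells exposed to compound for 40 hours at 37 °C before readout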); conditions: BJ fibroblast viability, qHTS
How it was run: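 Cytotoxicity in human BJ foreskin fibroblasts is scored as loss of cellular ATP after a 40-hour exposure, measured by luciferase luminescence. Controls are DMSO and 100 uM tamoxifen.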

[2] = Cell Viability - Jurkat (AID 426;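 active = dose-dependent loss of cell ATP signal giving a full or clear fitted curve, ranked by lower potency value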;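 also: potency is read from the fitted curve at half-maximal effect; cells exposed to compound for 40 hours at 37 °C before ATP read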); conditions: qHTS
How it was run: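 Cytotoxicity taken as drop in cellular ATP (CellTiter-Glo luminescence, 20 min room temperature) after 40 hr, 37C treatment of 5000 Jurkat Clone E6-1 cells per well; concentration-response fitted with Hill equation for AC50.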

[3] = Cell Viability - Hek293 (AID 427;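 active = compounds whose dose-response curve shows a full or clear partial loss of cell viability, called from curve shape rather than a numeric limit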;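 also: potency is read from the fitted curve at half-maximal effect; cells exposed to compound for 40 hours at 37 °C before reading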); conditions: qHTS
How it was run: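 qHTS, human embryonic kidney (adenovirus-transformed) cells; 40 hr cpd, 37 °C; CellTiter-Glo ATP luminescence. Norm: DMSO = 0, 100 uM tamoxifen = 100% inhibition. Hill-fit AC50.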

[4] = Cell Viability - MRC5 (AID 434; calls by dose curve;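 also: potency is read from the fitted curve at half-maximal effect; cells exposed to compound for 40 hours at 37 °C; potency reflects cytotoxicity seen as loss of intracellular ATP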); conditions: MRC5 lung fibroblast viability, qHTS
How it was run: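 ATP luminescence read-out (CellTiter-Glo, 20 min RT) after 40 hr, 37 °C compound exposure of 1500 MRC5 cells/well. Data normalized to DMSO (basal) and 100 uM tamoxifen (100% inhibition); AC50 from standard Hill equation.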

[5] = Cell Viability - SK-N-SH (AID 435; calls by dose curve; also: potency is read from the fitted curve at half-maximal effect); conditions: SK-N-SH neuroblastoma cell viability qHTS
How it was run: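 qHTS cytotoxicity: CellTiter-Glo ATP luminescence after 40 h compound exposure of human neuroblastoma SK-N-SH cells at 37 °C. AC50 derived by Hill-equation fitting, with DMSO as basal and 100 uM tamoxifen as full inhibition.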

[6] = target: Mitogen-activated protein kinase 10 (Mus musculus) (UniProt Q61831); test: JNK3 AlphaScreen Assay (AID 530; active = well fitted curve in either direction with a large enough effect, not every such curve was filed as active;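 also: kinase came from lysate of stimulated human HepG2 cells; signal reports phosphorylation of biotinylated GST-cJun 1-79 at Ser73 with 10 µM ATP; % is scaled to controls: 0 for no effect and ±100 for the full control effect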); conditions: JNK3 lysate, c-Jun phosphorylation; series mostly up to 57.1 µM
How it was run: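 Activity was read by AlphaScreen after JNK3-containing HepG2 lysate (cytokine pre-activated) phosphorylated biotinylated GST-cJun with 10 uM ATP at room temperature. Phospho-Ser73 cJun antibody with Protein-A acceptor beads provided detection.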

[7] = Cell Viability - N2a (AID 540); conditions: N2a mouse neuroblastoma cell viability; activity change, negative = cytotoxicity: at 92.2 µM (top of the series);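 also: plate controls were DMSO alone for no effect and tamoxifen control for full effect; nearly all actives have a fitted effect of over 45% in size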
How it was run: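 CellTiter-Glo ATP luminescence, read 20 min after reagent at room temperature, reported viability following 40 h compound treatment at 37 °C. N2a mouse neuroblastoma cells seeded 1500/well; Hill equation gave AC50.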

[8] = Cell Viability - NIH 3T3 (AID 541); conditions: NIH 3T3 cell viability, qHTS; activity change, negative = cytotoxicity: at 92.2 µM (top of the series);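 also: cells exposed to compound for 40 hours; plate controls were DMSO alone for no effect and tamoxifen positive control for full effect; nearly all actives have a fitted effect of over 25% in size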
How it was run: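 Intracellular ATP (CellTiter-Glo luminescence, 20 min at room temperature) measured after 40 hr compound exposure at 37 °C of 1000 NIH 3T3 mouse fibroblasts/well in complete medium; AC50 derived by Hill-equation modelling of qHTS concentration-response curves.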

[9] = Cell Viability - HUV-EC-C (AID 542); conditions: HUV-EC-C endothelial cell viability, qHTS; series mostly up to 92.2 µM;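 also: cells exposed to compound for 40 hours; % is scaled to controls: 0 for no effect and ±100 for the full control effect; nearly all actives have a fitted effect of over 35% in size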
How it was run: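 CellTiter-Glo luminescence measured ATP loss in HUV-EC-C cells (1000/well) after 40 hr compound exposure at 37 °C, in complete culture medium. Concentration-response data were Hill-fitted to give AC50.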

[10] = Cell Viability - H-4-II-E (AID 543); conditions: H-4-II-E rat hepatoma viability; series mostly up to 92.2 µM;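 also: cells exposed to compound for 40 hours; % is scaled to controls: 0 for no effect and ±100 for the full control effect; nearly all actives have a fitted effect of over 35% in size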
How it was run: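 CellTiter-Glo luminescence (intracellular ATP) measured after 40 h compound exposure at 37 °C in H-4-II-E rat hepatoma cells seeded at 1500/well. Values are AC50s fitted with the standard Hill equation.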

[11] = Cell Viability - SH-SY5Y (AID 544); conditions: SH-SY5Y neuroblastoma cell viability; series mostly up to 92.2 µM;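 also: cells exposed to compound for 40 hours; nearly all actives have a fitted effect of over 55% in size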
How it was run: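 Cytotoxicity measured via ATP-dependent luciferase luminescence (CellTiter-Glo) following 40 h, 37 °C exposure of 1500 SH-SY5Y cells per well. Concentration-response data were fitted with the standard Hill equation to give AC50.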

[12] = Cell Viability - Renal Proximal Tubule (AID 545); conditions: renal proximal tubule cells viability, primary cells of rat origin; at 91.7 µM (top of the series);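 also: cells exposed to compound for 40 hours; nearly all actives have a fitted effect of over 40% in size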
How it was run: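 Viability taken as intracellular ATP (CellTiter-Glo luminescence) after 40 hr, 37 °C compound treatment of primary proximal tubule cells from rat kidney, 1000 cells/well; Hill-equation fits of qHTS concentration-response data gave AC50.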

[13] = Cell Viability - Mesenchymal (AID 546); conditions: mesenchymal cells viability, qHTS; activity change, negative = cytotoxicity: at 91.7 µM (top of the series);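 also: cells exposed to compound for 40 hours before reading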
How it was run: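 Human renal mesenchymal cells (glomerulus-derived), 1000 cells/well, 5 hr 37 °C pre-incubation; compound 40 hr, 37 °C; CellTiter-Glo, 20 min RT; luminescence; AC50 via Hill equation.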

[14] = Cellular Toxicity (caspase-3) HepG2 (AID 654); conditions: HepG2 caspase-3 activation, luminescence, 0% = DMSO only, 100% = tamoxifen; series mostly up to 92.2 µM;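 also: cells exposed to compound for 16 hours before reading; 0% = DMSO alone and 100% = caspase signal from 100 µM tamoxifen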
How it was run: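 Caspase 3/7 activation is measured as a luminescence increase (aminoluciferin substrate) after 16 h compound exposure of human hepatocarcinoma HepG2 cells. AC50 values are Hill fits, scaled between DMSO baseline and 100 uM tamoxifen stimulation.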

[15] = Cellular Toxicity (caspase-3) Jurkat (AID 655); conditions: Jurkat caspase-3 activation, luminescence, DMSO = 0%, tamoxifen = 100%; at 92.2 µM (top of the series);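 also: cells exposed to compound for 16 h at 37 °C before reading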
How it was run: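 Luminescent Caspase-Glo 3/7 read-out (20 min, room temperature) after 16 h compound treatment at 37 C of 5000 Jurkat cells per well. AC50 derived by Hill-equation fitting, scaled between DMSO basal and 100 uM tamoxifen stimulation.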

[16] = Cellular Toxicity (caspase-3) HUV-EC-C (AID 656); conditions: HUV-EC-C cells, caspase-3 activation (apoptosis), vehicle = 0, 100 µM tamoxifen = 100%; series mostly up to 92.2 µM
How it was run: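 Luminescent Caspase-Glo 3/7 readout after 16 h, 37 °C compound exposure of HUV-EC-C endothelial cells, 1000 per well, complete medium. AC50 derived by Hill fitting, with DMSO as baseline and 100 uM tamoxifen as full activation.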

[17] = Cellular Toxicity (caspase-3) SHSY5Y (AID 657); conditions: SH-SY5Y caspase-3 activation, DMSO zero, 10 µM staurosporine = 100%; series mostly up to 91.7 µM
How it was run: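 Luminescent Caspase-Glo 3/7 read-out, 1 hr room temperature, follows 16 hours of compound treatment of SH-SY5Y cells at 37 °C. Normalization: DMSO basal, 10 uM staurosporine as 100%; AC50 values from Hill-equation concentration-response fits.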

[18] = Cellular Toxicity (caspase-3) BJ (AID 658); conditions: BJ fibroblasts, luminescence, normalized: DMSO 0%, staurosporine 100%; series mostly up to 91.7 µM
How it was run: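 qHTS, BJ fibroblasts, 1000 cells/well; 5 hr preincubation, 16 hr compound, 37 °C; Caspase-Glo 3/7 reagent, 1 hr RT; luminescence. DMSO = 0%, 10 uM staurosporine = 100%. Hill-equation AC50.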

[19] = Cellular Toxicity (caspase-3) MRC-5 (AID 659); conditions: MRC-5 cells, luminescence, normalized: DMSO 0%, 10 µM staurosporine 100%; series mostly up to 91.7 µM
How it was run: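 MRC-5 fibroblasts, 1500/well; 16 h cpd, 37 °C; Caspase-Glo 3/7, 1 h RT; lumi read. Norm: DMSO = 0%, 10 uM staurosporine = 100%. Hill-fit AC50 from qHTS conc-response.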

[20] = Cellular Toxicity (caspase-3) Mesangial (AID 660); conditions: mesangial cells, normalized: DMSO 0%, 100 µM tamoxifen 100%; series mostly up to 91.7 µM;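 also: combined caspase 3 and 7 activity read by Caspase-Glo luminescence; cells exposed to compound for 16 h before the caspase read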
How it was run: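 Caspase 3/7 activation measured by Caspase-Glo 3/7 luminescence (20 min, room temperature) following 16 h exposure of mesangial cells (1000/well); AC50 from Hill-equation fit, normalized to DMSO and 100 uM tamoxifen.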

[21] = Cellular Toxicity (caspase-3) SK-N-SH (AID 661); conditions: SK-N-SH caspase-3 activation, qHTS, DMSO as zero, staurosporine as full; series mostly up to 91.7 µM
How it was run: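 Caspase 3/7 activation was read by luminogenic substrate cleavage after 16 hour treatment of SK-N-SH cells. Signal was scaled between DMSO and 10 uM staurosporine, and concentration-response data were fitted with the Hill equation for AC50.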

CCCCCCCCCCCC(=O)O
inactive: Potency [1] > 92 µM | Potency [2] > 92 µM | Potency [3] > 92 µM | Potency [4] > 92 µM | Potency [5] > 92 µM | Potency [6] | activity change, negative = cytotoxicity [7] -16.1% and -7.4% | Potency [8] | outcome [9] | Potency [10] | Potency [11] | activity change, negative = cytotoxicity [12] -7.81% and -14% | activity change, negative = cytotoxicity [13] -0.623% and 0.657% | outcome [14] | caspase-3 activation [15] -6.31% and -4.32% | outcome [16] | outcome [17] | outcome [18] | outcome [19] | outcome [20] | outcome [21]
